Results from PubChem BioAssay (NCI).
Compounds without any hit were thinned out: in the full panel of roughly 83,000, 20% have a hit.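 The test compound was applied at a single concentration to cells in 96-well plates for 48 hours, and percent growth was recorded.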 Unmarked numbers belong to inactive results. The source made the active and inactive calls. How the source made its calls: active means growth percent below 10; inactive means the rest.

How the values were obtained:
Assay in all cases: NCI-60 one-dose screen, 48 h (100 = growth as untreated, 0 = no growth, -100 = all killed)
Conditions in all cases: 10 µM
T-47D breast = system: T-47D breast
BT-549 breast = system: BT-549 breast
MDA-MB-435 melanoma = system: MDA-MB-435 melanoma
SW-620 colon = system: SW-620 colon
MCF7 breast = system: MCF7 breast
HCT-116 colon = system: HCT-116 colon
HCC-2998 colon = system: HCC-2998 colon
KM12 colon = system: KM12 colon
MDA-MB-468 breast = system: MDA-MB-468 breast

| SMILES | growth (T-47D breast) | growth (BT-549 breast) | growth (MDA-MB-435 melanoma) | growth (SW-620 colon) | growth (MCF7 breast) | growth (HCT-116 colon) | growth (HCC-2998 colon) | growth (KM12 colon) | growth (MDA-MB-468 breast) |
| --- | --- | --- | --- | --- | --- | --- | --- | --- | --- |
| COc1cccc(-c2ccnc(/N=C(\N)Nc3ccc(S(=O)(=O)Nc4nc(C)cc(C)n4)cc3)n2)c1 | 88.4% | 111% | 109% | 105% | 75.9% | 103% | 114% | 98% |  |
| O=c1oc2ccccc2cc1-c1csc(N=Nc2c(O)[nH]c3ccc(Br)cc23)n1 | 89.1% | 62.9% | 102% | 104% | 80.7% | 64.1% | 96.3% | 99.9% |  |
| Cc1nc2c(cnn2-c2ccccc2)c(=O)n1-c1ccc(NC(=O)c2ccc(F)cc2)cc1 | 18% | 46% | 53.8% | 76.5% | 35.8% | 48.3% | 79.9% | 64.1% |  |
| N#Cc1ccc(NC(=O)CSc2ccc(-c3ccc(Br)cc3)nn2)cc1 | 46.9% | 70.5% | 65.1% | 91.1% | 56.2% | 64% | 92.9% | 76.7% |  |
| Cc1ccc2nc3c(nc2c1)c1cc(I)ccc1n3CCN(C)C | 44.8% | 60.2% | 13.7% | 15.9% | -4.43% (active) | 9.81% (active) | -15.6% (active) |  |  |
| O=C(Cc1ccc2c(c1)CN(C1CCC(=O)NC1=O)C2=O)NCc1cccc2ccccc12 (stereo not drawn) | -4.86% (active) | -52.8% (active) | -15.1% (active) | 5.07% (active) | 1.22% (active) | 9.59% (active) | -48.6% (active) | -7.26% (active) |  |
| Cc1ccc([N+](=O)[O-])c(C(=O)Nc2ccc(-c3ccc4c(c3)NC(=O)/C4=C\c3ccc[nH]3)cc2)c1 | -15.7% (active) | 97.5% | 32% | -51.2% (active) | -47.7% (active) | 55.9% | 47.6% | -10.9% (active) |  |
| COc1ccc(N2N=C(c3ccc4c(c3)OCCO4)CC2c2cccc(NC(=O)CCCNS(=O)(=O)c3ccc(F)cc3)c2)cc1 (stereo not drawn) | 63.3% | 78.3% | 69.7% | 95.2% | 60.7% | 73.3% | 77.1% | -92.8% (active) |  |
| Brc1ccc(N/N=C/c2c[nH]c3ccccc23)nc1 | 25.7% | -2.29% (active) | 30.4% | 20.8% | 9.88% (active) | 6.45% (active) | -1.13% (active) | 0.217% (active) |  |
| COC(=O)c1c(C(=O)OC)c2n(c1C)[C@@H]([C@@H](C)[C@H]1CC[C@H]3[C@@H]4CCC5=CC(=O)CC[C@]5(C)[C@H]4CC[C@]13C)SC2 | 4.62% (active) | -3.38% (active) | 22.4% | 34.2% | 4.29% (active) | 23.2% | 45% | 25.8% |  |
| COc1cc(/C=C/C(=O)c2ccc(NC(=O)CN3C(=O)NC(C)(c4ccccc4)C3=O)cc2)cc(OC)c1OC (stereo not drawn) | 33.9% | 10.9% | 7.31% (active) | 8.07% (active) | 2.86% (active) | -69.7% (active) | 10% | -6.47% (active) |  |
| COC(=O)C(Cc1ccc(O)c(O)c1)NC(=O)C(CSC/C=C(\C)CCCC(C)CCCC(C)CCCC(C)C)NC(C)=O (stereo not drawn) | -0.796% (active) | 23.3% | 30% | 19.8% | 24.4% | 21.2% | 19.3% | 16.4% |  |
| CN1CCN(c2ccc(C(=O)/C=C/c3cc(Br)ccc3F)cc2)CC1 | 59.8% | 59.3% | 1.57% (active) | -25.7% (active) | 2.37% (active) | 1.2% (active) | -63.2% (active) | 8.8% (active) |  |
| CCN1CCN(c2ccc(NC(=O)Nc3ccc4c(c3F)CCN4c3ccnc(C(=O)NC)c3)cc2C(F)(F)F)CC1 | 105% | -39.7% (active) | -92.7% (active) | -76.9% (active) | -77.9% (active) | -96.5% (active) | 120% | -83.3% (active) | 98.9% |
| CCOC(=O)c1sc(N/N=C(\C)c2ccc3c(c2)Nc2ccccc2S3)nc1C | 8.5% (active) | 48.1% | 34.5% | 20.3% | -2.84% (active) | 23.4% | 3.51% (active) | 7.04% (active) |  |
| N#Cc1c(-c2ccc(Cl)cc2)cc(-c2ccccc2)nc1OCc1ccccc1 | 52.3% | 83.4% | 96.1% | 84% | 53.8% | 53.7% | 95% | 82.6% |  |
| COc1ccc2ncc(C#Cc3cncc(C(=O)Nc4ccc(CN5CCN(C)CC5)c(C(F)(F)F)c4)c3)n2n1 | 61.8% | -75.7% (active) | -89.6% (active) | -72.4% (active) | -71.7% (active) | -43.6% (active) | -95.8% (active) |  |  |
| CCCCOc1ccc(Nc2nc3ccccc3nc2Nc2ccc(OCCCC)cc2)cc1 | 79% | 104% | 88.4% | 96.3% | 75.3% | 49% | 106% | 86.8% |  |
| Cc1cc(C)nc(NS(=O)(=O)c2ccc(N/C(N)=N/c3nccc(-c4ccccc4)n3)cc2)n1 | 25.1% | 83.7% | 86% | 93.8% | 37% | 76.6% | 85.3% | 78.8% |  |
| COc1cc2c(cc1OC)CN(CCCCOc1cc(O)c3c(=O)cc(-c4ccccc4)oc3c1)CC2 | 1.69% (active) | 63.6% | 67.5% | 62.8% | 29.3% | 0.234% (active) | -7.68% (active) | 80.1% | -7.3% (active) |
| COc1ccc(C(=O)Nc2ccc(-c3ccc4c(c3)NC(=O)/C4=C\c3ccc[nH]3)cc2)cc1 | 14.5% | 88.5% | 30.4% | -14.7% (active) | -31.9% (active) | 36.4% | 31.3% | 1.95% (active) |  |
| Cc1ccc(/C=C/C(=O)c2ccc(NC(=O)CSc3nnc(-c4c[nH]c5ccccc45)n3-c3ccccc3)cc2)c(C)c1 | 36.9% | 52.8% | 49.5% | 33.2% | 3.33% (active) | -4.32% (active) | 74.1% | 66.6% |  |
| CN(C)c1ccc(/C=C/c2nc3ccccc3c(=O)n2CC(=O)Nc2ccccc2)cc1 | 49.3% | -1.24% (active) | 60.2% | 57.8% | 26% | 31.1% | 58.2% | 75.7% |  |
| Cc1ccc(-c2cc(C(=O)N=Nc3c(O)[nH]c4ccccc34)c3ccccc3n2)cc1 | 43.8% | 34.5% | 5.71% (active) | 8.14% (active) | 6.61% (active) | -15.8% (active) | 48.4% |  |  |
| CC(C)CCSc1nc(NC2CC2)c(C#N)c(-c2ccc(C(C)C)cc2)n1 | 100% | 100% | 112% | 114% | 97.9% | 108% | 115% | 107% |  |
| COc1ccccc1[C@H]1C(C(=O)c2ccc(Cl)cc2)C2(N[C@@H]1c1ccccc1)C(=O)Nc1ccc(Cl)cc12 (stereo partly drawn) | 5.84% (active) | -1.27% (active) | -44.4% (active) | 6.3% (active) | -4.87% (active) | 10.1% | -18.8% (active) | 9.71% (active) |  |
| COc1cc2c3c(n(CCCNC(C)C)c(=O)c2cc1OC)-c1nc2c(cc1C3=O)OCO2 | 43.9% | 49.1% | -86.9% (active) | -62.8% (active) | -89.8% (active) | -60.4% (active) | 65.5% | -90.1% (active) |  |
| O=c1oc2ccc(-c3ccc(F)cc3F)cc2c(=O)n1-c1ccc(Cl)c(C(F)(F)F)c1 | -12.5% (active) | -37.4% (active) | -5.35% (active) | 13% | -16.2% (active) | 9.46% (active) | 2.17% (active) | -14% (active) |  |
